Reference: PubChem BioAssay AID1347071 (National Center for Advancing Translational Sciences (NCATS), 2019)
Screen size: about 410,000 compounds; about 260 (0.063%) were called active. Not shown: some 2% with an inconclusive outcome. The sample holds actives, similar compounds and a random draw of the others, so the mix is not that of the screen. Values without a mark were called inactive. The call rests on the fitted dose curve; in most records, active means well fitted activation curve with a large enough effect; inconclusive means small, poorly fitted or top-dose-only effect; inactive means no such curve, though single readings can be large or run the other way.

Assay: qHTS for compounds that reverse cellular toxicity of Amyloid beta (A-beta) peptide in yeast: Primary Screen; further: nearly all actives have a fitted effect of over 55% in size
Conditions: yeast expressing A-beta42, growth rescue, OD600, 48 h; series mostly up to 46.1 µM; growth rescue: at the top concentration
From the text: The A-beta peptide is produced by the processing of the amyloid precursor protein (APP) by two proteases, beta and gamma secretases. […] A-beta42 is regarded as the most amyloidogenic form due to its hydrophobicity; however, precisely how A-beta42 induces neurotoxicity is unclear. To understand further this biology and its potential therapeutic implications for human neurodegenerative disease, a quantitative high-throughput screen for compounds that reverse the cellular toxicity of the A-beta peptide was developed. A yeast based screen was used because it recapitulates the salient feature of protein mis-folding disorder accurately. This cell-based phenotypic screen provides a significant, unbiased advantage by letting the compounds and models inform us which proteins or pathways are most relevant. The ideal chemical candidates would therefore have activity in both our primary yeast and secondary neuronal toxicity assays, as well as in mouse models. They will be valuable tools for dissecting diverse protein homeostasis pathologies and could potentially become the focus for future pre-clinical development. For this luminescence assay, inhibition of A-beta rescues the toxic effect in the yeast cell, resulting in increase of signals and the desired phenotype of "Activator". This screen is run against the Molecular Libraries Small Molecule Repository (MLSMR) and the NCGC Sytravon Library Collection.
NIH Chemical Genomics Center [NCGC]
NIH Molecular Libraries Probe Centers Network [MLPCN]
Assay Submitter (PI): Susan Lindquist, Whitehead Institute, Massachusetts Institute of Technology
[1] Vassar R,et al (1999). Beta-secretase cleavage of Alzheimer's amyloid precursor protein by the transmembrane aspartic protease BACE. Science. 286: 735-741.
[2] Yan R, et al (1999). Membrane-anchored aspartyl protease with Alzheimer's disease beta-secretase activity. Nature. 402: 533-536.
Two and a half microliter / well of yeast growth medium were dispensed in a 1536 assay plate. Compounds were pinned using the Kalypsys robotic system followed by addition of 2.5 uL / well yeast solution. The assay plates were incubated at 30 C. After 48 hr, the absorbance signal at 600 nm was obtained using the PerkinElmer ViewLux plate reader to assess yeast growth. The data was normalized to the positive control of an equimolar mixture of ferric chloride (FeCl3) and clioquinol and to the negative control DMSO.

Going from `CCOC(=O)c1cnc2c(C)cc(C)cc2c1Nc1ccc(N2CCOCC2)cc1` to `CCOc1ccc(C(=O)NC(=S)Nc2ccc(N3CCOCC3)c(Cl)c2)cc1[N+](=O)[O-]`, the “growth rescue” value rises from -5.22% to 23.6%.

Compared with `COc1ccc(CNC(=O)Cn2nnc(-c3ccccc3F)n2)cc1`, `COc1ccc(OC)c(CNC(=O)Cn2nc(C)c3c(C)n(-c4ccccc4)nc3c2=O)c1` is lower in “growth rescue” value: 6.97% for the first, -7.97% for the second.

Going from `Cc1cccc(-n2ccnc2SCC(=O)Nc2cccc3ccccc23)c1C` to `Cc1cc(C)cc(-n2ccnc2SCC(=O)Nc2nc3ccccc3s2)c1`, the “growth rescue” value falls from -14.7% to -20.3%.

First: O=C(/C=C/c1ccccc1)N1CCN(Cc2cc(=O)n3nc(-c4ccccc4F)sc3n2)CC1
Second: CCc1ccccc1NC(=O)N1CCN(C(=O)c2nsc3ccccc23)CC1
The “growth rescue” value of the first is higher: -4.83% for the first, -5.21% for the second.

Compared with `Cc1ccc(Oc2c(C(F)(F)F)oc3c(CN4CCCCC4)c(O)ccc3c2=O)cc1`, `Cc1ccc(S(=O)(=O)c2nc(-c3cccs3)oc2N2CCCCC2)cc1` is lower in “growth rescue” value: 1.02% for the first, -18.9% for the second.

First: O=C(NC1(C(F)(F)F)N=C(c2ccccc2)N(C2CCCCC2)C1=O)c1ccccc1F (stereo not drawn)
Second: O=C(NC1CC(=O)N(c2ccc(Cl)cc2)C1)C1CCCC1 (stereo not drawn)
The “growth rescue” value of the first is lower: -14.2% for the first, -12.4% for the second.

Compared with `Cc1cccc(N2CCN(C3=C(c4ccccc4)C(=O)c4ccccc43)CC2)c1C`, `CCN(C(=O)Cn1cc(S(=O)(=O)N2CCN(c3ccccc3F)CC2)c2ccccc2c1=O)c1ccc(C)c(C)c1` is higher in “growth rescue” value: -1.76% for the first, -0.545% for the second.

Compared with `Cc1ccc(-n2nnnc2CNC(=O)c2ccccc2C)cc1C`, `Cc1ccc(-c2cc(C(=O)Oc3ccccc3Cl)no2)cc1C` is lower in “growth rescue” value: -1.32% for the first, -21.5% for the second.

Compared with `CCOC(=O)C1CCN(C(=O)CSc2c3c(nc4ccc(Cl)cc24)CCCC3)CC1`, `CCn1c2c(c(=O)n3ncc(C(=O)N4CCN(c5ccccc5)CC4)c13)CN(Cc1ccc(OC)cc1)CC2` is lower in “growth rescue” value: -29.2% for the first, -35% for the second.

Going from `CN(Cc1ccccc1)C(=O)c1cc2c(=O)n(C)c3ccccc3c2s1` to `CCOC(=O)c1ccccc1NC(=O)c1nn(-c2ccc(OC)c(Cl)c2)c(=O)c2c1c1ccccc1n2C`, the “growth rescue” value rises from -23.3% to -7.24%.

Compared with `COc1ccccc1NC(=O)c1sc2nc(C)c(C(=O)Nc3ccc(Cl)cc3)c(-c3ccc(Br)cc3)c2c1N`, `COC(=O)c1ccc(C2C(C(=O)Nc3ccccc3)=C(C)Nc3nc4ccccc4n32)cc1` (stereo not drawn) is lower in “growth rescue” value: 0.809% for the first, -12.9% for the second.

First: CCOc1ccc(CNCCSc2nnnn2C)cc1
Second: Cc1ccc(OCCn2c(CNc3ccccc3C)nc3ccccc32)cc1
The “growth rescue” value of the first is lower: -10.3% for the first, 15.5% for the second.

First: COCCn1c(CCC(=O)Nc2cc(C)ccc2C)nc2cccnc21
Second: Cc1c(NC(=O)C(C)(C)C)cccc1-c1nc2ccccc2s1
The “growth rescue” value of the first is lower: -14.8% for the first, -1.45% for the second.

First: COc1cccc(CN2CCc3nc(SCC(=O)Nc4ccccc4)[nH]c(=O)c3C2)c1
Second: COc1cccc(CNC(=O)CN2C(=O)CCc3cc(S(=O)(=O)N4CCOCC4)ccc32)c1
The “growth rescue” value of the first is lower: -18.6% for the first, -1.3% for the second.

Going from `Cc1ccc(C)c(Cn2c(=O)n(CCC(=O)NCc3ccc4c(c3)OCO4)c(=O)c3sccc32)c1` to `CCC1CCCCN1C(=O)Cn1c(=O)n(CCCCCC(=O)NCc2ccccc2)c(=O)c2sccc21` (stereo not drawn), the “growth rescue” value falls from -2.35% to -5.1%.

First: CC(=O)N1CCCc2ccc(NS(=O)(=O)c3ccc(F)cc3F)cc21
Second: Cc1onc(-c2ccc(F)cc2F)c1C(=O)Nc1cccc(C(F)(F)F)c1
The “growth rescue” value of the first is lower: -11.4% for the first, 14.6% for the second.

Going from `COc1cc(OC)c(OC)cc1/C=C/c1nc2cc3ccccc3cc2c(=O)n1-c1ccc(F)c(Cl)c1` to `COc1cc2nc(SCc3ccc(F)cc3)n3nc(CCn4c(C)nc5ccccc54)nc3c2cc1OC`, the “growth rescue” value rises from 1.71% to 3%.

Going from `CCOC(=O)c1cccc(NC(=O)C(Cc2ccccc2)NS(=O)(=O)c2cccc3nsnc23)c1` (stereo not drawn) to `CCOC(=O)c1ccc(NC(=O)Cn2cc(S(=O)(=O)Cc3ccccc3F)c3ccccc32)cc1`, the “growth rescue” value falls from 2.38% to -11.8%.

Compared with `O=C(CSc1nccc(=O)[nH]1)Nc1ccc(N2CCOCC2)c(Cl)c1`, `Cc1ccc(C(=O)Nc2ccc3[nH]c(=O)c(=O)[nH]c3c2)cc1` is lower in “growth rescue” value: 1.41% for the first, -7.86% for the second.

Compared with `Cc1cc(=O)c2cc(C(=O)Nc3cccc(C)c3C)ccc2[nH]1`, `COc1ccc(-c2cccc(NS(=O)(=O)c3cc(C)c(OC)c(C)c3C)c2)nn1` is higher in “growth rescue” value: -23.2% for the first, -2.08% for the second.

Going from `Cc1cc2n(n1)C(c1cc(C(C)(C)C)c(O)cc1O)Nc1ccccc1-2` (stereo not drawn) to `Cc1ccc(C2c3[nH]c4ccccc4c3CCN2C(=O)c2cccc(C)c2)cc1` (stereo not drawn), the “growth rescue” value falls from -7.92% to -11.7%.

Compared with `Cc1ccc2sc(N(Cc3cccnc3)C(=O)C3COc4ccccc4O3)nc2c1C` (stereo not drawn), `O=C(CCC1N=C2c3ccccc3N=C(SCc3ccccc3F)N2C1=O)NCCc1ccccc1` (stereo not drawn) is lower in “growth rescue” value: 0.662% for the first, -8.87% for the second.

Compared with `C=Cc1ccc(Cn2c(C(=O)OC)cc3sc(C)cc32)cc1`, `Cc1ccc(CNS(=O)(=O)c2ccc(-c3cc(C(F)(F)F)on3)s2)cc1` is higher in “growth rescue” value: -8.79% for the first, -5.81% for the second.

Going from `CC1=C(C(=O)OCc2ccc(C)cc2)C(c2c(Cl)cccc2Cl)CC(=O)N1` (stereo not drawn) to `Cc1csc2nc(COC(=O)c3ccc(NC(=O)COc4ccccc4F)cc3)cc(=O)n12`, the “growth rescue” value falls from 0.21% to -4.93%.

Going from `COc1cc(-c2noc(-c3ccc(N4CCCC4)c([N+](=O)[O-])c3)n2)cc(OC)c1OC` to `N#Cc1nc(/C=C/c2ccc(F)cc2)oc1NC1CCCCC1`, the “growth rescue” value falls from -0.0152% to -13%.

In the case of `CCCC12CN3CC(C)(CN(C1)C3c1ccccc1Cl)C2=O` (stereo not drawn), the “growth rescue” value is reported as -3.76%.

For `CC(C)CC(=O)N/C(N)=N/c1nc2ccccc2s1`, the Potency was 11.2 µM (active).
In the case of `O=C(CSc1ccc([N+](=O)[O-])cn1)Nc1ccc(N2CCOCC2)c(Cl)c1`, the Potency is reported as 22.4 µM (active).
